PubChem BioAssay (NCATS)
Results filed as inconclusive are left out. Entries that show only a call come without a potency. Unmarked numbers belong to inactive results. Activity calls are given as the source filed them. Unless noted, the call rests on the fitted dose curve.

Experiments:
[1] = qHTS for Inhibitors of the Functional Ribonucleoprotein Complex (vRNP) of Lassa (LASV) Arenavirus: LASV Primary Screen - GLuc reporter signal (AID 1347082; calls by dose curve; tested in HEK293 reporter line; further: nearly all actives have a fitted effect of over 60% in size; on activity change, negative = inhibition: series mostly up to about 57 µM)
[2] = qHTS for Inhibitors of the Functional Ribonucleoprotein Complex (vRNP) of Lassa (LASV) Arenavirus: Viability assay - alamar blue signal for LASV Primary Screen (AID 1347083; calls by dose curve; tested in HEK293 reporter line; further: nearly all actives have a fitted effect of over 80% in size; on activity change, negative = reduced viability: series mostly up to about 57 µM)
[3] = qHTS for Inhibitors of the Functional Ribonucleoprotein Complex (vRNP) of Lymphocytic Choriomeningitis Arenaviruses (LCMV): Viability assay - alamar blue signal for LCMV Primary Screen (AID 1347085; calls by dose curve; tested in HEK293 reporter line; further: nearly all actives have a fitted effect of over 80% in size; on activity change, negative = lower viability: series mostly up to about 57 µM)
[4] = biological target: Nucleoprotein (Lymphocytic choriomeningitis virus (strain Armstrong)) (UniProt P09992); experiment: qHTS for Inhibitors of the Functional Ribonucleoprotein Complex (vRNP) of Lymphocytic Choriomeningitis Arenaviruses (LCMV): LCMV Primary Screen - GLuc reporter signal (AID 1347086); further: nearly all actives have a fitted effect of over 70% in size; on activity change, negative = inhibition: series mostly up to about 57 µM
Potency means the concentration at half of the fitted maximal effect.

Nucleoprotein (Lymphocytic choriomeningitis virus (strain Armstrong)), sequence (P09992 whole entry, looked up): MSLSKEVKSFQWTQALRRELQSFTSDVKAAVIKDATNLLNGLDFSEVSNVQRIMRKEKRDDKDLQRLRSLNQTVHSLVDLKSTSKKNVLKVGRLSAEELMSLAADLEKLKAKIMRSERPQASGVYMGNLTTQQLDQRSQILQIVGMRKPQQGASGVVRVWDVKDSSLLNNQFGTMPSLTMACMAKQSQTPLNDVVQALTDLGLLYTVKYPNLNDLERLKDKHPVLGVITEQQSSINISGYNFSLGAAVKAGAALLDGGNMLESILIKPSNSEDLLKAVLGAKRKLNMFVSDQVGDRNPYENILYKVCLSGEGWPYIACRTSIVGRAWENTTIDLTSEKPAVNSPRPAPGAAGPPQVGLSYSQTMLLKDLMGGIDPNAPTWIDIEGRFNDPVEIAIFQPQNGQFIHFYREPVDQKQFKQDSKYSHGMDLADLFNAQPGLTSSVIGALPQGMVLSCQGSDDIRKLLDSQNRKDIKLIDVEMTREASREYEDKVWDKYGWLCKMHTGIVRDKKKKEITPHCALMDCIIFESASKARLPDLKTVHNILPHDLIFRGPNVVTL

| Compound | Potency [1] | Potency [2] | Potency [3] | Potency [4] | activity change, negative = inhibition [1] | activity change, negative = reduced viability [2] | activity change, negative = lower viability [3] | activity change, negative = inhibition [4] |
| --- | --- | --- | --- | --- | --- | --- | --- | --- |
| CCCCCCCCCCCCCCCCC | inactive | inactive | inactive | inactive |  |  |  |  |
| CC1(C)C=C2[C@H]3CC[C@@H]4[C@@]5(C)CCC(=O)C(C)(C)[C@@H]5CC[C@@]4(C)[C@]3(C)CC[C@@]2(C(=O)O)CC1 | inactive | inactive | inactive | inactive |  |  |  |  |
| COc1c2c(cc3oc(CO[C@@H]4O[C@H](CO)[C@@H](O)[C@H](O)[C@H]4O)cc(=O)c13)O[C@H](C(C)(C)O)C2 | inactive | inactive | inactive | inactive |  |  |  |  |
| CCCCCC1C(=O)CCC1CC(=O)OC (stereo not given) | inactive | inactive | inactive | inactive |  |  |  |  |
| C=C1C(O)C[C@H]2C(=C)CCC3[C@H](OC(=O)[C@]3(O)CO)[C@@H]12 (stereo not given in full) | inactive | inactive | inactive | inactive |  |  |  |  |
| C[C@@H]1CC[C@]2(C(=O)O[C@@H]3O[C@H](CO)[C@@H](O)[C@H](O)[C@H]3O)CC[C@]3(C)C(=CCC4[C@@]5(C)C[C@@H](O)[C@H](O)[C@@](C)(C(=O)O[C@@H]6[C@H](O)C[C@@]7(C)C(CC[C@]8(C)C7CC=C7[C@H]9[C@](C(=O)O[C@@H]%10O[C@H](CO)[C@@H](O)[C@H](O)[C@H]%10O)(CC[C@@H](C)[C@@]9(C)O)CC[C@]78C)[C@@]6(CO)C(=O)O)C5CC[C@]43C)[C@@H]2[C@]1(C)O (stereo not given in full) | inactive | inactive | inactive | inactive |  |  |  |  |
| CNCC(=O)O | inactive | inactive | inactive | inactive |  |  |  |  |
| CC1OCCC1=O (stereo not given) | inactive | inactive | inactive | inactive |  |  |  |  |
| O=C1N[C@@H](Cc2c[nH]c3ccccc23)C(=O)N[C@H]1Cc1ccccc1 | inactive | inactive | inactive | inactive |  |  |  |  |
| O=C1c2c(O)cc(O)cc2O[C@H](c2ccc(O)c(O)c2)[C@@H]1O | inactive | inactive | inactive | inactive |  |  |  |  |
| Cn1c(-c2ccccc2)cc(=O)c2ccccc21 | inactive | inactive | inactive | inactive |  |  |  |  |
| CC1(C)Oc2ccc3ccc(=O)oc3c2C[C@H]1O[C@@H]1O[C@H](CO)[C@@H](O)[C@H](O)[C@H]1O | inactive | inactive | inactive | inactive |  |  |  |  |
| COc1cc(C)c(C(=O)Oc2cc(C)c(C(=O)O)c(O)c2C)c(O)c1C | inactive | inactive | inactive | inactive |  |  |  |  |
| COc1ccc(-c2cc(=O)c3ccc(O)cc3o2)cc1 | inactive | inactive | inactive | inactive |  |  |  |  |
| COc1ccc(-c2cnc(-c3cccnc3)o2)cc1 | inactive | inactive | inactive | inactive |  |  |  |  |
| CS(C)(=O)=O | inactive | inactive | inactive | inactive |  |  |  |  |
| c1ccc(-c2ccc3ccccc3n2)cc1 | inactive | inactive | inactive | inactive |  |  |  |  |
| CC(C)CN(C[C@H](O)[C@H](Cc1ccccc1)NC(=O)O[C@H]1CCOC1)S(=O)(=O)c1ccc(N)cc1 | inactive | inactive | inactive | inactive |  |  |  |  |
| CN1CCc2cc(Cl)c(O)cc2[C@@H](c2ccccc2)C1 | inactive | inactive | inactive | inactive |  |  |  |  |
| COc1cc2nc3occc3c(OC)c2cc1OC | inactive | inactive | inactive | inactive |  |  |  |  |

| Compound | Potency [1] | Potency [2] | Potency [3] | Potency [4] | activity change, negative = inhibition [1] | activity change, negative = reduced viability [2] | activity change, negative = lower viability [3] | activity change, negative = inhibition [4] |
| --- | --- | --- | --- | --- | --- | --- | --- | --- |
| COc1ccc(C(=O)OCCc2ccc(O)cc2)cc1 | inactive | inactive | inactive | inactive |  |  |  |  |
| Oc1ccc(C=Cc2cc(O)cc(O)c2)cc1 | inactive | inactive | inactive | inactive |  |  |  |  |
| O=C(O)CCc1ccccc1 | inactive | inactive | inactive | inactive |  |  |  |  |
| C=C1C2CC[C@]3(CCC4[C@@]5(C)CCC[C@@]4(CN(CCO)C5)[C@@H]3C2)[C@@H]1O (stereo not given in full) | inactive | inactive | inactive | inactive |  |  |  |  |
| CCCCc1ccc(O)cc1 | inactive | inactive | inactive | inactive |  |  |  |  |
| NCc1ccccc1 | inactive | inactive | inactive | inactive |  |  |  |  |
| COc1cc2c(cc1OC)C1Cc3ccc(OC)c(OC)c3C[N+]1([O-])CC2 (stereo not given) | inactive | inactive | inactive | inactive |  |  |  |  |
| C/C=C/c1cc(OC)c2c(c1)[C@H](C)[C@@H](c1ccc(O)c(OC)c1)O2 | inactive | inactive | inactive | inactive |  |  |  |  |
| CCC(=O)Nc1ccccc1 | inactive | inactive | inactive | inactive |  |  |  |  |
| Cc1ccc2oc3ccccc3c(=O)c2c1 | inactive | inactive | inactive | inactive |  |  |  |  |
| S=C(NCc1ccccc1)NCc1ccccc1 | inactive | inactive | inactive | inactive |  |  |  |  |
| O=C1c2ccccc2-n2c1nc1ccccc1c2=O | inactive | inactive | inactive | 0.447 µM (active) |  |  |  |  |
| CC1=CCC[C@H]2[C@H](C1)C(=O)C[C@@H](C)[C@]2(C)CC/C(=C/CO)CO | inactive | inactive | inactive | inactive |  |  |  |  |
| CC(C=O)Cc1ccc(C(C)C)cc1 (stereo not given) | inactive | inactive | inactive | inactive |  |  |  |  |
| Cc1csc(-c2nnc(Nc3ccc(Oc4ncccc4-c4ccnc(N)n4)cc3)c3ccccc23)c1 | inactive | 6.85 µM (active) | 19.3 µM (active) | inactive |  |  |  |  |
| COc1cc(C(=O)OC2C[C@H]3CC[C@@H](C2)N3)ccc1O (stereo not given in full) | inactive | inactive | inactive | inactive |  |  |  |  |
| COc1cc2c(cc1OC)[C@@H]1Cc3cc4c(cc3[C@H](C2)N1C)OCO4 | inactive | inactive | inactive | inactive |  |  |  |  |
| COc1ccc2c(=O)c(-c3ccccc3)c(C)oc2c1 | inactive | inactive | inactive | inactive |  |  |  |  |
| O=C1/C(=C\c2ccc(O)c(O)c2)Oc2c1ccc(O[C@@H]1O[C@H](CO)[C@@H](O)[C@H](O)[C@H]1O)c2O | inactive | inactive | inactive | inactive |  |  |  |  |
| C=C1CCC2[C@](C)(CO)C(O)CC[C@]2(C)C1CC=C1C(=O)OCC1O (stereo not given in full) | inactive | inactive | inactive | inactive |  |  |  |  |

| Compound | Potency [1] | Potency [2] | Potency [3] | Potency [4] | activity change, negative = inhibition [1] | activity change, negative = reduced viability [2] | activity change, negative = lower viability [3] | activity change, negative = inhibition [4] |
| --- | --- | --- | --- | --- | --- | --- | --- | --- |
| COc1c2ccoc2nc2c(OC)c(O[C@@H]3O[C@H](C)[C@@H](O)[C@@H](O)[C@H]3O)ccc12 | inactive | inactive | inactive | inactive |  |  |  |  |
| COC(=O)c1cc(O)c(O)c(O)c1 | inactive | inactive | inactive | inactive |  |  |  |  |
| COC(=O)C=CC(=O)OC | 6.11 µM (active) | 4.85 µM (active) | 3.06 µM (active) | 4.85 µM (active) |  |  |  |  |
| CC(C)(O)c1ccc2c(c1)CCC1C(C)(C(=O)O)CCCC21C (stereo not given) | inactive | inactive | inactive | inactive |  |  |  |  |
| COC(=O)C1=CO[C@@H](O)[C@@H]2C(CO)=CC[C@@H]12 | inactive | inactive | inactive | inactive |  |  |  |  |
| CC(C)=CCc1c(O)cc(O)c2c1OC(c1ccc(O)cc1)CC2=O (stereo not given) | inactive | inactive | inactive | inactive |  |  |  |  |
| COc1cc2ccc(=O)oc2c(O)c1O | inactive | inactive | inactive | inactive |  |  |  |  |
| O=C(O)CCC[C@H](O)\C=C/C=C/C=C/[C@H](O)C/C=C\CCCCCO |  |  |  |  | 12% [at 0.757 µM] | 2.93% [at 0.757 µM] | -25.2% [at 0.757 µM] | -1.08% [at 0.757 µM] |
| CC(C)CC(=O)OC(C)(C)[C@@H]1Cc2c(ccc3ccc(=O)oc23)O1 | inactive | inactive | inactive | inactive |  |  |  |  |
| COc1c2c(c3c(c1OC)c(=O)c1ccccc1n3C)OCO2 | inactive | inactive | inactive | inactive |  |  |  |  |
| COc1n[nH]c2nncnc12 | inactive | inactive | inactive | inactive |  |  |  |  |
| CC(=O)c1ccc(C)cc1 | inactive | inactive | inactive | inactive |  |  |  |  |
| Nc1nc2c(ncn2[C@@H]2O[C@H](CO)[C@@H](O)[C@@H]2O)c(=O)[nH]1 | inactive | inactive | inactive | inactive |  |  |  |  |
| O=C(O)[C@H]1NC[C@H]2C[C@H]21 | inactive | inactive | inactive | inactive |  |  |  |  |
| CC(C)CCO | inactive | inactive | inactive | inactive |  |  |  |  |
| Cc1ncsc1CCO | inactive | inactive | inactive | inactive |  |  |  |  |
| C=CC(=O)Nc1cccc(Nc2nc(NC3CCC(N(C)C)CC3)nc3c2ncn3C(C)C)c1 (stereo not given) | 2.17 µM (active) | 0.968 µM (active) | 0.544 µM (active) | 0.863 µM (active) |  |  |  |  |
| CC(C)C1C(=O)O[C@@H]2CCN3CC=C(COC(=O)[C@](C)(O)[C@]1(C)O)[C@H]23 (stereo not given in full) | inactive | inactive | inactive | inactive |  |  |  |  |
| CCOC(=O)Cc1ccccc1 | inactive | inactive | inactive | inactive |  |  |  |  |
| CC(C)(O)CC[C@@H](O)[C@](C)(O)C1CC[C@@]2(O)C3=CC(=O)[C@]4(O)C[C@@H](O)[C@@H](O)C[C@]4(C)C3CC[C@]12C (stereo not given in full) | inactive | inactive | inactive | inactive |  |  |  |  |
